PubChem BioAssay (NCI)
This is part of a sample that, as a whole, favours compounds with a hit. Of some 83,000 tested, about 20% had one in any assay.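 Single-dose data. Exposure time 48 hours. Values below 10 considered active.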

What was measured:
Assay in all cases: NCI-60 one-dose screen, 48 h (100 = growth as untreated, 0 = no growth, -100 = all killed)
Conditions in all cases: 10 µM
NCI-H23 lung = test system: NCI-H23 lung
NCI-H226 lung = test system: NCI-H226 lung
NCI-H322M lung = test system: NCI-H322M lung
NCI-H460 lung = test system: NCI-H460 lung
HOP-92 NSCLC = test system: HOP-92 NSCLC
NCI-H522 lung = test system: NCI-H522 lung
A549/ATCC NSCLC = test system: A549/ATCC NSCLC
786-0 renal = test system: 786-0 renal
COLO 205 colon = test system: COLO 205 colon
HOP-62 NSCLC = test system: HOP-62 NSCLC

Measured: growth

O=C(/C(=N/O)c1ccccc1)c1ccccc1
inactive: NCI-H23 lung 105% | NCI-H226 lung 91.2% | NCI-H322M lung 95.8% | NCI-H460 lung 108% | HOP-92 NSCLC 96.6% | NCI-H522 lung 109% | A549/ATCC NSCLC 98.1% | 786-0 renal 98.1% | COLO 205 colon 115%

CC(=O)NCc1cc(C)c(C)cc1C
inactive: NCI-H23 lung 102% | NCI-H226 lung 93.4% | NCI-H322M lung 92% | HOP-62 NSCLC 106% | NCI-H460 lung 104% | 786-0 renal 97.8% | COLO 205 colon 94.2%

CCC(C)(C)C1CCC(O)CC1 (stereo not given)
inactive: NCI-H23 lung 91% | NCI-H226 lung 103% | NCI-H322M lung 103% | HOP-62 NSCLC 90.5% | NCI-H460 lung 103% | A549/ATCC NSCLC 106% | COLO 205 colon 110%

CCOC(=O)C(O)C(O)C(=O)OCC (stereo not given)
inactive: NCI-H23 lung 100% | NCI-H226 lung 106% | NCI-H322M lung 102% | NCI-H460 lung 103% | HOP-92 NSCLC 94.1% | NCI-H522 lung 101% | A549/ATCC NSCLC 104% | 786-0 renal 105% | COLO 205 colon 106%

COc1cc(/C=C(\C#N)C(=O)c2ccccc2)ccc1OCc1ccccc1
inactive: NCI-H23 lung 91.5% | NCI-H226 lung 92.3% | NCI-H322M lung 91.6% | NCI-H460 lung 101% | HOP-92 NSCLC 95.7% | NCI-H522 lung 97.6% | A549/ATCC NSCLC 104% | 786-0 renal 101%

O=C(O)c1cccc([N+](=O)[O-])c1
inactive: NCI-H23 lung 95% | NCI-H226 lung 107% | NCI-H322M lung 97.4% | NCI-H460 lung 106% | HOP-92 NSCLC 96% | NCI-H522 lung 112% | A549/ATCC NSCLC 105% | 786-0 renal 104% | COLO 205 colon 113%

CC1(C(N)=O)CCC(C(=O)O)C1(C)C (stereo not given)
inactive: NCI-H23 lung 103% | NCI-H226 lung 95.5% | NCI-H322M lung 95.2% | NCI-H460 lung 103% | HOP-92 NSCLC 94.3% | NCI-H522 lung 106% | A549/ATCC NSCLC 98% | 786-0 renal 98% | COLO 205 colon 108%

OC1OC(COC(c2ccccc2)(c2ccccc2)c2ccccc2)C(O)C(O)C1O (stereo not given)
inactive: NCI-H23 lung 98.1% | NCI-H226 lung 90.1% | NCI-H322M lung 92.1% | HOP-62 NSCLC 107% | NCI-H460 lung 101% | 786-0 renal 102% | COLO 205 colon 117%

CCO/C=C1\SC(=S)N(c2cccc(C)c2)C1=O
inactive: NCI-H23 lung 108% | NCI-H226 lung 93.4% | NCI-H322M lung 92% | HOP-62 NSCLC 88.9% | NCI-H460 lung 102% | 786-0 renal 106% | COLO 205 colon 108%

O=C(/C=C/C(=O)c1ccccc1)c1ccccc1
inactive: NCI-H23 lung 99% | NCI-H226 lung 107% | NCI-H322M lung 116% | HOP-62 NSCLC 109% | HOP-92 NSCLC 96.3% | NCI-H522 lung 74.8% | A549/ATCC NSCLC 105% | 786-0 renal 103% | COLO 205 colon 70.1%

Cc1ccc(CCCC(=O)O)c(C)c1
inactive: NCI-H23 lung 103% | NCI-H226 lung 93.4% | NCI-H322M lung 102% | HOP-62 NSCLC 95.7% | NCI-H460 lung 102% | 786-0 renal 99.4% | COLO 205 colon 102%

Cc1cc2ccccc2c(O)c1C#N
inactive: NCI-H23 lung 91.1% | NCI-H226 lung 102% | NCI-H322M lung 119% | HOP-62 NSCLC 85.5% | NCI-H460 lung 107% | A549/ATCC NSCLC 107% | COLO 205 colon 112%

CCCCCC(C)(CC(=O)O)CC(=O)O
inactive: NCI-H23 lung 115% | NCI-H226 lung 97% | NCI-H322M lung 113% | HOP-62 NSCLC 101% | NCI-H460 lung 108% | A549/ATCC NSCLC 101% | 786-0 renal 107% | COLO 205 colon 116%

O=C1N(C[P+](c2ccccc2)(c2ccccc2)c2ccccc2)CCCN1C[P+](c1ccccc1)(c1ccccc1)c1ccccc1
inactive: NCI-H23 lung 109% | NCI-H226 lung 102% | NCI-H322M lung 106% | NCI-H460 lung 107% | HOP-92 NSCLC 79.5% | NCI-H522 lung 108% | A549/ATCC NSCLC 101% | 786-0 renal 103%

CC1(C)OC(=O)C(c2ccsc2)C(=O)O1
inactive: NCI-H23 lung 95% | NCI-H226 lung 105% | NCI-H322M lung 102% | NCI-H460 lung 113% | HOP-92 NSCLC 104% | NCI-H522 lung 82.6% | A549/ATCC NSCLC 84.7% | 786-0 renal 108%

Cc1ncc(C#N)c(N)n1
inactive: NCI-H23 lung 99% | NCI-H226 lung 94.8% | NCI-H322M lung 89.1% | NCI-H460 lung 102% | HOP-92 NSCLC 87.1% | NCI-H522 lung 102% | A549/ATCC NSCLC 106% | 786-0 renal 96.4% | COLO 205 colon 107%

Cc1c(C(=O)O)c(=O)n(-c2ccccc2)n1C
inactive: NCI-H23 lung 92% | NCI-H226 lung 103% | NCI-H322M lung 122% | HOP-62 NSCLC 96.7% | NCI-H522 lung 104% | A549/ATCC NSCLC 108% | 786-0 renal 113% | COLO 205 colon 110%

CCOC(=O)C1OC1c1ccccc1 (stereo not given)
inactive: NCI-H23 lung 98.6% | NCI-H226 lung 100% | NCI-H322M lung 101% | NCI-H460 lung 103% | HOP-92 NSCLC 99.2% | NCI-H522 lung 104% | A549/ATCC NSCLC 102% | 786-0 renal 98.3% | COLO 205 colon 102%
